# PubChem BioAssay (EPA / NIEHS)
# Activity calls are given as the source filed them. The calls were made as follows: active = hit-call score of the fitted dose curve at least 0.9, where 1 is the maximum; inactive = score below 0.9.
# Test: APR_HepG2_MitoMass_1hr: Apredica 1-hour HepG2 Assay for Mitochondrial Mass (AID 2282674)
# Settings: high-content imaging, actives raise or lower the signal
# Summary of the method: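 Mitochondrial mass is taken from MitoTracker Red CMXRos (250 nM, 30 min, pre-fixation) fluorescence imaged at 20x in HepG2 cells. Exposure lasted 1 hr across ten concentrations, 0.39 to 200 uM, 0.5% DMSO; DMSO baseline, bidirectional fitting.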
row,SMILES,outcome
1,COP(N)(=O)SC (stereo not given),inactive
2,CC1COC(Cn2cncn2)(c2ccc(Oc3ccc(Cl)cc3)cc2Cl)O1 (stereo not given),inactive
3,O=C(O)COc1nc(Cl)c(Cl)cc1Cl,inactive
4,C=CC1(C)OC(=O)N(c2cc(Cl)cc(Cl)c2)C1=O (stereo not given),inactive
5,C#CCOS(=O)OC1CCCCC1Oc1ccc(C(C)(C)C)cc1 (stereo not given),inactive
6,CS/C(C)=N/OC(=O)N(C)SN(C)C(=O)O/N=C(\C)SC,inactive
7,CON(C)C(=O)Nc1ccc(Cl)c(Cl)c1,inactive

# Test: APR_HepG2_MitoMembPot_1hr: Apredica 1-hour HepG2 Assay for Mitochondrial Membrane Potential (AID 2282675)
# Settings: imaging, actives raise or lower the signal
# Summary of the method: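 Mitochondrial membrane potential read as MitoTracker Red CMXRos intensity by automated imaging of fixed HepG2 cells. Dye at 250 nM for 30 min pre-fixation; compounds 0.39 to 200 uM for 1 hour, duplicate wells, 0.5% DMSO.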
SMILES,outcome,AC50
CC1COC(Cn2cncn2)(c2ccc(Oc3ccc(Cl)cc3)cc2Cl)O1 (stereo not given),inactive,
CCCCNC(=O)OCC#CI,inactive,
COc1nc(C)nc(NC(=O)NS(=O)(=O)c2ccccc2CCC(F)(F)F)n1,inactive,
Oc1ccccc1-c1ccccc1,inactive,
COC(=O)c1ccccc1C(=O)OC,inactive,
CCc1nn(C)c(C(=O)NCc2ccc(C(C)(C)C)cc2)c1Cl,inactive,
C=CCC1=C(C)[C@@H](OC(=O)[C@@H]2[C@@H](C=C(C)C)C2(C)C)CC1=O,,109 µM (active)
CCOP(=S)(OCC)SCn1c(=O)oc2cc(Cl)ccc21,inactive,
